From PubChem BioAssay (EPA / NIEHS)
Where “and” joins values, the source holds several entries; their conditions need not be identical. Identical values can stand only once. Where a structure was tested more than once in an assay, its records may differ in their call. Calls of active or inactive are those of the source. Rule for the calls: active = hit-call score of the fitted dose curve at least 0.9, where 1 is the maximum; inactive = score below 0.9.

Assays:
[1] = ATG_ISRE_CIS: Attagene CIS-FACTORIAL HepG2 Assay for human Interferon Regulatory Factor 1 (IRF1) binding to an Interferon-Stimulated Response Element (ISRE) (AID 2282948); conditions: HepG2 ISRE cis-reporter (Attagene), mRNA transcription readout; actives raise or lower the signal
Procedure, shortened: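 Endogenous transcription factor activity read as reporter transcript abundance via RT-PCR and capillary electrophoresis. HepG2 cells transiently transfected, 24 h chemical exposure. Gain or loss fitted against DMSO baseline.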

[2] = ATG_M_32_CIS: Attagene CIS-FACTORIAL HepG2 Assay for M32 Transcription Factor (Internal Marker) (AID 2282949); conditions: HepG2 Attagene cis-factorial M32 reporter, mRNA; actives raise or lower the signal;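 note: background control marker of the multiplexed CIS panel rather than a real target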
Procedure, shortened: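 Transient MRTU transfection of HepG2; 24 h compound treatment; TriZol RNA, oligo(dT) RT, reporter PCR, 6-FAM primer extension, HpaI cut, CE. Gain/loss of signal vs DMSO.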

[3] = ATG_M_06_CIS: Attagene CIS-FACTORIAL HepG2 Assay for M06 Transcription Factor (Internal Marker) (AID 2282950); conditions: HepG2 Attagene CIS-FACTORIAL M06 internal marker reporter; actives raise or lower the signal
Procedure, shortened: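 Read-out is fluorescence of labelled reporter cDNA fragments resolved by capillary electrophoresis after RT-PCR. Cells: HepG2 carrying transfected cis-promoter reporter units, treated 24 h. Gain or loss of signal fitted relative to DMSO.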

[4] = biological target: Hypoxia-inducible factor 1-alpha (Homo sapiens) (UniProt Q16665); experiment: ATG_HIF1a_CIS: Attagene CIS-FACTORIAL HepG2 Assay for human Hypoxia Inducible Factor 1 (HIF1A) (AID 2282951); conditions: HepG2 Attagene cis-factorial HIF1a reporter transcription; actives raise or lower the signal
Procedure, shortened: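 HepG2, transient cis-reporter library, 24 h dosing. RNA → RT (oligo dT) → PCR → 6-FAM primer extension → HpaI → CE. Bidirectional curve fit vs DMSO.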

[5] = biological target: Hepatocyte nuclear factor 6 (Homo sapiens) (UniProt Q9UBC0); experiment: ATG_HNF6_CIS: Attagene CIS-FACTORIAL HepG2 Assay for human Hepatocyte Nuclear Factor 6 (HNF6) (AID 2282952); conditions: HepG2 Attagene cis-factorial HNF6 reporter transcription; actives raise or lower the signal
Procedure, shortened: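 Twenty-four-hour chemical treatment of reporter-transfected HepG2 cells precedes RNA isolation, DNase-treated reverse transcription and PCR of reporter sequences. Labelled fragments are sized by capillary electrophoresis and fitted bidirectionally versus DMSO.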

[6] = biological target: Heat shock factor protein 1 (Homo sapiens) (UniProt Q00613); experiment: ATG_HSE_CIS: Attagene CIS-FACTORIAL HepG2 Assay for human Heat Shock Transcription Factor 1 (HSE) (AID 2282953); conditions: HepG2 HSE cis-reporter, Attagene RNA transcription; actives raise or lower the signal
Procedure, shortened: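 HepG2, transient MRTU transfection, cis-promoter reporters (endogenous TF activity). 24 h compound. RNA → oligo(dT) RT → PCR → 6-FAM primer extension → HpaI cut → CE. Bidirectional fit vs DMSO.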

[7] = ATG_MRE_CIS: Attagene CIS-FACTORIAL HepG2 Assay for human Metal Responsive Element (MRE) (AID 2282954); conditions: HepG2 MRE cis-reporter transcription, Attagene multiplex; actives raise or lower the signal
Procedure, shortened: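 Multiplexed cis-reporter assay in human HepG2 liver cells, 24 h incubation with test chemical. Reporter transcripts measured by RT-PCR and capillary electrophoresis; values from bidirectional curve fitting versus DMSO.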

[8] = ATG_PBREM_CIS: Attagene CIS-FACTORIAL HepG2 Assay for human Phenobarbital-responsive Enhancer Module (PBREM) (AID 2282955); conditions: HepG2 PBREM cis-reporter, Attagene multiplexed transcription; actives raise or lower the signal
Procedure, shortened: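 HepG2, transient MRTU transfection, 24 h dosing; RNA → oligo(dT) RT → PCR → 6-FAM extension → HpaI → CE. Bidirectional fit vs DMSO.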

[9] = ATG_GRE_CIS: Attagene CIS-FACTORIAL HepG2 Assay for human Glucocorticoid Response Elements (GRE) (AID 2282947); conditions: HepG2 GRE cis-reporter, Attagene multiplex mRNA; actives raise or lower the signal
Procedure, shortened: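 Multiplexed cis-reporter mRNA induction, HepG2, 24 h post-dose. RT-PCR, FAM-labelled, HpaI-digested amplicons by CE. Bidirectional fit vs DMSO.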

Sequence of Hepatocyte nuclear factor 6 (Homo sapiens) (Q9UBC0 whole entry, looked up, the tested form may be a part): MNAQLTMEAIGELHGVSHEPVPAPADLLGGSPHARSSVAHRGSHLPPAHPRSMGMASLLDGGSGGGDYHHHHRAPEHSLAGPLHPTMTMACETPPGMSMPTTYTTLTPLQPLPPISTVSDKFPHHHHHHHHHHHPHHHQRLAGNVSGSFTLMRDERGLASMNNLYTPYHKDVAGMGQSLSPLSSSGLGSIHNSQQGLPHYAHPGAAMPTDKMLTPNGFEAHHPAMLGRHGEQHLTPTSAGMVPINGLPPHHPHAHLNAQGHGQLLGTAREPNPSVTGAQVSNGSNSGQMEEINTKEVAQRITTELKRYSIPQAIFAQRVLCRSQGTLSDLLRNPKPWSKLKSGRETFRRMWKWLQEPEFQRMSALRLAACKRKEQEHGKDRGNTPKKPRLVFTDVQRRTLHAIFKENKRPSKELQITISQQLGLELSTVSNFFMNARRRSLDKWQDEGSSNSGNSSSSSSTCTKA
Sequence of Heat shock factor protein 1 (Homo sapiens) (Q00613 whole entry, looked up): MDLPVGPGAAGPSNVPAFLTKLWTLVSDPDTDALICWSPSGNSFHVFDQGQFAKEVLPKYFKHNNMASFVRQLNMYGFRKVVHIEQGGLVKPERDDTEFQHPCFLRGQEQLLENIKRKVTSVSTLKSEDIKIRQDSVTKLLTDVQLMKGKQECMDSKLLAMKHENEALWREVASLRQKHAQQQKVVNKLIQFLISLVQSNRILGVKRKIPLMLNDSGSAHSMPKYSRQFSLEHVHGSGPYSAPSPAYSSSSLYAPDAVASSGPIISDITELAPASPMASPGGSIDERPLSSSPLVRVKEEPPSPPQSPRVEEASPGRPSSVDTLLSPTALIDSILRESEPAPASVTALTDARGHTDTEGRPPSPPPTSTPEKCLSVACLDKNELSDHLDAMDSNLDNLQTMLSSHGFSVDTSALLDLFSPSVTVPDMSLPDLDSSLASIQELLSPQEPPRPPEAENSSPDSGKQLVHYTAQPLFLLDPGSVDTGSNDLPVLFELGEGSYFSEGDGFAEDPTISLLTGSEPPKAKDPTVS
Sequence of Hypoxia-inducible factor 1-alpha (Homo sapiens) (Q16665 whole entry, looked up): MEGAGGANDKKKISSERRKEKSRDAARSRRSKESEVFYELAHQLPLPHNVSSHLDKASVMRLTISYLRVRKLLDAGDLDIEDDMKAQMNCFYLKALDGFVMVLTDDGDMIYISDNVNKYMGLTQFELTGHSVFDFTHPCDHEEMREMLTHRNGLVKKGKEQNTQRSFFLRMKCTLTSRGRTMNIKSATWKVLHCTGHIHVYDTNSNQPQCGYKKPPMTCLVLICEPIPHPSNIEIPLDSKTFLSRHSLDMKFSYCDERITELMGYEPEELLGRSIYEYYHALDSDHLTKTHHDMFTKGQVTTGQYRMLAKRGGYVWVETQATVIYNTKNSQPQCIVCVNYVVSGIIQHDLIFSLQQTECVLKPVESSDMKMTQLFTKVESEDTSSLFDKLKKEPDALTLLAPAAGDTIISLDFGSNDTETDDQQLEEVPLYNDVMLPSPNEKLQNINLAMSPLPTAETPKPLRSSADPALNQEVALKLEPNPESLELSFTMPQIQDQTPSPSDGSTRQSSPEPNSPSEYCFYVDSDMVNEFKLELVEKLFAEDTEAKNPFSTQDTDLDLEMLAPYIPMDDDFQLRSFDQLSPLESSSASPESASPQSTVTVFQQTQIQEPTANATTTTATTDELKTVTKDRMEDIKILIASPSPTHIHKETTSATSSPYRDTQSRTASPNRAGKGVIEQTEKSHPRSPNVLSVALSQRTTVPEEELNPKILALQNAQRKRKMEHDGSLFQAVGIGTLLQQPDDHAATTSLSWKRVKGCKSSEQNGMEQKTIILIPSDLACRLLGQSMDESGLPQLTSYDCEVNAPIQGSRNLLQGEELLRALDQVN

For `Cc1ccccc1CO[C@@H]1C[C@@]2(C(C)C)CC[C@]1(C)O2`, the outcome [1] was “inactive”, the outcome [2] was “inactive” and the outcome [3] was “inactive”. The outcome [4] was “inactive”, the outcome [5] was “inactive” and the outcome [6] was “inactive”. For the same compound, the outcome [7] was “inactive” and the outcome [8] was “inactive”.
With `O=C(NC(=O)c1c(F)cccc1F)Nc1cc(Cl)c(OC(F)(F)C(F)F)c(Cl)c1` the outcome [9] was “inactive”, the outcome [1] was “inactive” and the outcome [2] was “inactive”. For the same compound, the outcome [3] was “inactive”, the outcome [4] was “inactive” and the outcome [6] was “inactive”. For the same compound, the outcome [7] was “inactive” and the outcome [8] was “inactive”.
With `ClC1=C(Cl)[C@]2(Cl)[C@@H]3[C@@H]4C[C@@H]([C@H]5O[C@@H]45)[C@@H]3[C@@]1(Cl)C2(Cl)Cl` the outcome [9] was “inactive”, the AC50 [1] was 80.5 µM (active) and the outcome [2] was “inactive”. The outcome [3] was “inactive”, the outcome [4] was “inactive” and the outcome [5] was “inactive”. For the same compound, the AC50 [7] was 46.5 µM (active).
For `Cc1ccc(O)c(C)c1`, the outcome [9] was “inactive”, the outcome [1] was “inactive” and the outcome [2] was “inactive”. The outcome [3] was “inactive”, the outcome [4] was “inactive” and the outcome [7] was “inactive”.
In the case of `C=CC(=O)NCNC(=O)C=C`, the outcome [9] is reported as “inactive”, the outcome [1] is reported as “inactive” and the outcome [2] is reported as “inactive”. The outcome [3] was “inactive”, the outcome [4] was “inactive” and the outcome [5] was “inactive”. The outcome [7] was “inactive” and the outcome [8] was “inactive”.
With `Cc1ccccc1O` the outcome [9] was “inactive”, the outcome [1] was “inactive” and the outcome [2] was “inactive”. For the same compound, the outcome [3] was “inactive”, the outcome [4] was “inactive” and the outcome [6] was “inactive”. For the same compound, the outcome [7] was “inactive” and the outcome [8] was “inactive”.
With `O=C(N[C@H]1CN2CCC1CC2)c1cc2ccoc2cn1` the outcome [9] was “inactive”, the AC50 [1] was 82.4 µM (active) and the outcome [2] was “inactive”. The outcome [3] was “inactive”, the outcome [4] was “inactive” and the outcome [5] was “inactive”. The outcome [7] was “inactive” and the outcome [8] was “inactive”.
For `C=CC(N)=O`, the outcome [9] was “inactive”, the outcome [1] was “inactive” and the outcome [2] was “inactive”. The outcome [3] was “inactive”, the AC50 [4] was 26 µM (active) and the outcome [5] was “inactive”. The outcome [6] was “inactive” and the outcome [7] was “inactive”.
With `CN(C)CCO` the outcome [9] was “inactive”, the outcome [1] was “inactive” and the outcome [2] was “inactive”. For the same compound, the outcome [3] was “inactive”, the outcome [4] was “inactive” and the outcome [5] was “inactive”. The outcome [7] was “inactive” and the outcome [8] was “inactive”.
With `CCCCCCOC(=O)c1ccccc1C(=O)OCCCCCC` the outcome [9] was “inactive”, the outcome [1] was “inactive” and the outcome [2] was “inactive”. For the same compound, the outcome [3] was “inactive”, the outcome [4] was “inactive” and the outcome [6] was “inactive”. The outcome [7] was “inactive” and the outcome [8] was “inactive”.
For `CC#Cc1cc(C)nc(Nc2ccccc2)n1`, the outcome [9] was “inactive”, the outcome [1] was “inactive” and the outcome [2] was “inactive”. For the same compound, the outcome [3] was “inactive”, the outcome [4] was “inactive” and the AC50 [7] was 68.2 µM (active). For the same compound, the outcome [8] was “inactive”.
With `Sc1ccccc1` the outcome [9] was “inactive”, the outcome [1] was “inactive” and the outcome [2] was “inactive”. For the same compound, the outcome [3] was “inactive”, the outcome [4] was “inactive” and the outcome [7] was “inactive”. The outcome [8] was “inactive”.
In the case of `O=C(NC(=O)c1cc(F)c(F)cc1Cl)Nc1cc(F)ccc1N1CCC(C(=O)O)CC1`, the outcome [9] is reported as “inactive”, the outcome [1] is reported as “inactive” and the outcome [2] is reported as “inactive”. For the same compound, the outcome [3] was “inactive”, the outcome [4] was “inactive” and the outcome [5] was “inactive”. For the same compound, the outcome [6] was “inactive” and the outcome [7] was “inactive”.
In the case of `Clc1ccc(Cl)cc1`, the outcome [9] is reported as “inactive”, the outcome [1] is reported as “inactive” and the outcome [2] is reported as “inactive”. The outcome [3] was “inactive”, the AC50 [4] was 5.24 µM (active) and the outcome [4] was “inactive”. For the same compound, the outcome [5] was “inactive”, the outcome [7] was “inactive” and the outcome [8] was “inactive”.
For `CCC(C)(CC)c1cc(NC(=O)c2c(OC)cccc2OC)on1`, the outcome [1] was “inactive”, the outcome [2] was “inactive” and the outcome [3] was “inactive”. The AC50 [4] was 8.77 µM (active), the outcome [6] was “inactive” and the AC50 [7] was 14.4 µM (active). The AC50 [8] was 1.43 µM (active).
For `O=C(O)C(F)(F)C(F)(F)C(F)(F)C(F)(F)C(F)(F)C(F)(F)C(F)(F)C(F)(F)C(F)(F)F`, the outcome [9] was “inactive”, the AC50 [1] was 48.2 µM (active) and 33.8 µM (active) and 90.4 µM (active) and the AC50 [2] was 78.3 µM (active). For the same compound, the outcome [2] was “inactive”, the outcome [3] was “inactive” and the AC50 [4] was 26.6 µM (active). For the same compound, the outcome [4] was “inactive”, the AC50 [7] was 49.2 µM (active) and 42.6 µM (active) and 22.6 µM (active) and the outcome [8] was “inactive”.
In the case of `CCOC(=O)C(O)(c1ccc(Cl)cc1)c1ccc(Cl)cc1`, the outcome [9] is reported as “inactive”, the outcome [1] is reported as “inactive” and the outcome [2] is reported as “inactive”. For the same compound, the outcome [3] was “inactive”, the AC50 [4] was 0.000836 µM (active) and the outcome [5] was “inactive”. The AC50 [7] was 11.1 µM (active) and the outcome [8] was “inactive”.
In the case of `CCOCCOC(C)=O`, the outcome [9] is reported as “inactive”, the outcome [1] is reported as “inactive” and the outcome [2] is reported as “inactive”. For the same compound, the outcome [3] was “inactive”, the outcome [4] was “inactive” and the outcome [6] was “inactive”. For the same compound, the outcome [7] was “inactive”.
